# Laboratory results from PubChem BioAssay.
# Unmarked numbers belong to inactive results. The list shows a part of the results. Calls of active or inactive are those of the source. Unless noted, no stated cut-off is given here; in the data, active means inhibition above about 28%; inactive means the rest.
# Columns and labels:
# [1] = biological target: Nuclear receptor coactivator 1 (Homo sapiens) (UniProt Q15788); experiment: SRC1 coactivator transcriptional activity inhibitors, confirmation, cell-based, luminescence, quadruplicate (AID 588820;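 active means mean inhibition above 46.68%, the untreated control wells mean plus 3 SD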;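 further: 0% = DMSO wells and 100% = gossypol 36 µM treated wells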); conditions: HEK293 GAL4-SRC1 luciferase reporter, at 3.6 µM, hits give high values
# Chain of Nuclear receptor coactivator 1 (Homo sapiens) (Q15788 whole entry, looked up, the tested form may be a part): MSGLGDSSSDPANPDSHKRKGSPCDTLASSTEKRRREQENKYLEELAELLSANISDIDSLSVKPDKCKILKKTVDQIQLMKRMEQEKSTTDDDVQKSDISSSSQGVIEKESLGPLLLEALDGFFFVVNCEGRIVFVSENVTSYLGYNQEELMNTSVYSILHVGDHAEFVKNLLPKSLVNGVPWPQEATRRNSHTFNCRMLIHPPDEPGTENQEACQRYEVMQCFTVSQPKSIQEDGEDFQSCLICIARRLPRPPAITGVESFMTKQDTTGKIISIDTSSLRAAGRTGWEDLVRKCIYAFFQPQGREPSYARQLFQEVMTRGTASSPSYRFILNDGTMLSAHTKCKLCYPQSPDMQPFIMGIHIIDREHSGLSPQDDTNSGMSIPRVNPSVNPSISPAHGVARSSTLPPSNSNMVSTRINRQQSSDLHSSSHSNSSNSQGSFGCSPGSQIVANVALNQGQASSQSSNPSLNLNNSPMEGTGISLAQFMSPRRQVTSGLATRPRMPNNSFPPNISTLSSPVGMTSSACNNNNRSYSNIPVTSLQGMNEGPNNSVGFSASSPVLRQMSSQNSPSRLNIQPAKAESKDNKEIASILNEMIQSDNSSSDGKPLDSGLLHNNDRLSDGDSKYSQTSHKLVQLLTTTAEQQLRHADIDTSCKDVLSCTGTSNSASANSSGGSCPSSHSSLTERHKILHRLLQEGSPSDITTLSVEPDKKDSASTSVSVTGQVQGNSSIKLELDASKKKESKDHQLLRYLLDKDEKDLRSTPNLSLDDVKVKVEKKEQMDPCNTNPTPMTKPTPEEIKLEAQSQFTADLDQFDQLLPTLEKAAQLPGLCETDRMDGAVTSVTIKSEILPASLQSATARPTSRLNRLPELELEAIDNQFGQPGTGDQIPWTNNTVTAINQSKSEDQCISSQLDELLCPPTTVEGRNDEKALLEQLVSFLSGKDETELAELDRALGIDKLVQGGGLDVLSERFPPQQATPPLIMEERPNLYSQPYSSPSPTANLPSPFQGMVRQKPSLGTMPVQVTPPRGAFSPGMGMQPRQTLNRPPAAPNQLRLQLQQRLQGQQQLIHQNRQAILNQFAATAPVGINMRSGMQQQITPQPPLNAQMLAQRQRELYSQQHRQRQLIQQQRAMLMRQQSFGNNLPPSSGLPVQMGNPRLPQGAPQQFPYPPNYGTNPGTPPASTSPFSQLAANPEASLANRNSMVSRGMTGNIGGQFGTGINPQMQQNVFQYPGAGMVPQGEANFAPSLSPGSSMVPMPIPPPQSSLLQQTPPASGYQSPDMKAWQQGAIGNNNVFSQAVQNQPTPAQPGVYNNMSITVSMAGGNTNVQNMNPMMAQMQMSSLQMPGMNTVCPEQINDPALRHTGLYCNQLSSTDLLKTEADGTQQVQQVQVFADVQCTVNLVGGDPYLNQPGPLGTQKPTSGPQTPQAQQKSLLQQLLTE
# [2] = VP16 transactivation inhibitors, counter-screen for SRC1 inhibitor project, cell-based, luminescence, high throughput (AID 588824; in the data active means inhibition above about 25%); conditions: cell-based VP16 transactivation luciferase luminescence; at 3.6 µM; hits give high values
# [3] = StAR promoter reporter inhibitors, counter-screen for LRH-1 inverse agonist project, cell-based, luminescence, high throughput (AID 651611); conditions: StAR promoter luciferase reporter counterscreen, at 3.6 µM, hits give high values
# [4] = biological target: Nuclear receptor subfamily 5 group A member 2 (Homo sapiens) (UniProt O00482); experiment: LRH-1 (NR5A2) inverse agonists, retest, confirmation, cell-based, luminescence (AID 651613; in the data active means inhibition above about 42%;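 further: HEK293T cells co-transfected with LRH-1 and StAR promoter luciferase reporter; 0% = vehicle wells and 100% = parental cells lacking receptor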); conditions: cell-based LRH-1 luciferase reporter, inverse agonism; at 3.6 µM; hits give high values
# Chain of Nuclear receptor subfamily 5 group A member 2 (Homo sapiens) (O00482 whole entry, looked up): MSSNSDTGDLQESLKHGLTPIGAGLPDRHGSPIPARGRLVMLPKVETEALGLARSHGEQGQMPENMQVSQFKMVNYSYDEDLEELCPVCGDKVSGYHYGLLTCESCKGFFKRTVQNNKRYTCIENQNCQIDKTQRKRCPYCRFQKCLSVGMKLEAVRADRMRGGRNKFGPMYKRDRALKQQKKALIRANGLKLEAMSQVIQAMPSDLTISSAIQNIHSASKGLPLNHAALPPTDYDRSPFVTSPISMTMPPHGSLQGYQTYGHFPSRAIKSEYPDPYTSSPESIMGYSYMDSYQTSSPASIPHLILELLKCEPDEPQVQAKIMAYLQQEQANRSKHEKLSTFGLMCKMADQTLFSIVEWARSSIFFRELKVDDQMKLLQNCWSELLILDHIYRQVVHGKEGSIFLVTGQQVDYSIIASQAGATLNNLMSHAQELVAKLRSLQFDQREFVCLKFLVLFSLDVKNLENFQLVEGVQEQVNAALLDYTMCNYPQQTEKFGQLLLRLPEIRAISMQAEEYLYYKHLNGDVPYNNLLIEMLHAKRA
# [5] = biological target: Steroidogenic factor 1 (Homo sapiens) (UniProt Q13285); experiment: SF1 (NR5A1) inverse agonists, counter-screen for LRH-1 inverse agonist project, cell-based, luminescence, high throughput (AID 651614; in the data active means inhibition above about 44%;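 further: cells cotransfected with StAR promoter reporter and SF1 expression vector; 0% = vehicle on cells with receptor and 100% = vehicle on cells lacking receptor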); conditions: cell-based SF1 luciferase reporter, at 3.6 µM, hits give high values
# Chain of Steroidogenic factor 1 (Homo sapiens) (Q13285 whole entry, looked up, the tested form may be a part): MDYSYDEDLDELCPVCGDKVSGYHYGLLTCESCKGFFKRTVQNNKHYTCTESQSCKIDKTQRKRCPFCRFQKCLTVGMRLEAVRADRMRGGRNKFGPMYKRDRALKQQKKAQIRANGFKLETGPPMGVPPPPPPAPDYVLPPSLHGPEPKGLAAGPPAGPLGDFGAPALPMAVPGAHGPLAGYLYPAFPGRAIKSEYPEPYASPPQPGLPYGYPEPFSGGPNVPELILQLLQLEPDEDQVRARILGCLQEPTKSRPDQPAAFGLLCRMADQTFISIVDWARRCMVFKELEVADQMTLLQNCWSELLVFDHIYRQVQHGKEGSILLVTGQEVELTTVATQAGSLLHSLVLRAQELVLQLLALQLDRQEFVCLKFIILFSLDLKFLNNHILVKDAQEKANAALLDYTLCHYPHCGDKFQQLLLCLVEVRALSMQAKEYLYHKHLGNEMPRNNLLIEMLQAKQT
# [6] = VP16 transactivation reporter inhibitors, counter-screen for LRH-1 inverse agonist project, cell-based, luminescence, high throughput (AID 651615; in the data active means inhibition above about 33%); conditions: Gal4-VP16 luciferase reporter cells, at 3.6 µM, hits give high values
# [7] = growth loss of phage-infected RecBCD+ E. coli, confirmation, RecBCD inhibitor project, absorbance, E. coli V66, T4 gene 2 phage (AID 651982;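 active means mean inhibition over triplicates exceeding the hit threshold derived in the original primary screen, cut at about 11% in these data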); conditions: E. coli V66 + T4 2- phage, growth OD; at 11.9 µM; hits give high values
# [8] = E. coli viability inhibition, counter-screen for RecBCD inhibitor project, absorbance, high throughput (AID 651983; in the data active means inhibition above about 20%;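 further: E. coli strain V66 grown with compound alone and no phage infection; 0% = bacteria with DMSO vehicle only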); conditions: absorbance (OD) growth, at 11.9 µM, hits give high values
# [9] = growth loss of phage-infected AddAB-carrying E. coli, confirmation, counter-screen for RecBCD inhibitor project, absorbance, E. coli V3065, T4 phage (AID 651984;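 active means mean inhibition above the solvent-only control wells' mean plus 3 SD, cut at about 22% in these data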;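 further: higher means less bacterial growth from phage killing when AddAB is blocked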); conditions: E. coli expressing H. pylori AddAB + T4 phage, OD growth; at 11.9 µM; hits give high values; gene 2 mutant T4, recBCD-deleted host
# [10] = biological target: Oxysterols receptor LXR-beta (Homo sapiens) (UniProt P55055); experiment: LXR agonists, Gal4 luciferase reporter, confirmation, counter-screen for hcDAF-12 agonist project, cell-based, luminescence, HEK293, H. contortus campaign (AID 743027;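 active means mean percent activation of the reporter above a cutoff set as the average over tested compounds plus their standard deviation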); conditions: HEK293 Gal4-LXR tk-luc reporter, 24 h, at 6.8 µM, hits give high values, normalized: DMSO 0%, positive control 100%
# Chain of Oxysterols receptor LXR-beta (Homo sapiens) (P55055 whole entry, looked up, the tested form may be a part): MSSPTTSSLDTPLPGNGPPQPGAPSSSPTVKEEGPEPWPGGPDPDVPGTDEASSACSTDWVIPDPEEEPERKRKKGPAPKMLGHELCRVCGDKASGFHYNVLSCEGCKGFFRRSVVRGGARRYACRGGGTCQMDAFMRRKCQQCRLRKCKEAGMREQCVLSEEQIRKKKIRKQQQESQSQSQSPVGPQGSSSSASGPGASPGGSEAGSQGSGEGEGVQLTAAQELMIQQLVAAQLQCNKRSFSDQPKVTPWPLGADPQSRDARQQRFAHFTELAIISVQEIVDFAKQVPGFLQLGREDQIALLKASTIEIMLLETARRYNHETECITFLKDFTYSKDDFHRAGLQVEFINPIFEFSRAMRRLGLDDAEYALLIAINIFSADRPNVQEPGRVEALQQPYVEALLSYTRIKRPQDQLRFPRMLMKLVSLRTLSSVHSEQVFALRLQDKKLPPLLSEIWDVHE
# [11] = system: Nuclear hormone receptor DAF-12 (Haemonchus contortus); experiment: H. contortus DAF-12 receptor agonists, confirmation, cell-based, luminescence, HEK293, lit1-tk-luc, triplicate (AID 743032;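 active means mean activation across triplicate tests above the threshold derived from the earlier primary screen, cut at about 5.5% in these data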;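 further: 0% = DMSO only wells and 100% = 3 µM Δ7-dafachronic acid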); conditions: HEK293 hcDAF-12 lit1-tk-luc reporter, at 6.8 µM, hits give high values, % of Δ7-dafachronic acid response
# [12] = Gal4-VP16 luciferase reporter inhibitors, counter-screen for COUP-TFII antagonist project, cell-based, luminescence, HEK293 (AID 687007; in the data active means inhibition above about 13%); conditions: at 8.5 µM, hits give high values
# [13] = biological target: COUP transcription factor 2 (Homo sapiens) (UniProt P24468); experiment: NR2F2 transcriptional activity inhibitors, confirmation, cell-based, luciferase reporter, HEK293, triplicate (AID 687008;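 active means mean inhibition over three repeats above a set limit taken from the earlier primary screen, cut at about 38% in these data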;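 further: 100% = cells given the luciferase reporter alone without the COUP-TF2 vector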); conditions: HEK293 NGFI-A luciferase reporter, luminescence; at 8.5 µM; hits give high values
# Chain of COUP transcription factor 2 (Homo sapiens) (P24468 whole entry, looked up): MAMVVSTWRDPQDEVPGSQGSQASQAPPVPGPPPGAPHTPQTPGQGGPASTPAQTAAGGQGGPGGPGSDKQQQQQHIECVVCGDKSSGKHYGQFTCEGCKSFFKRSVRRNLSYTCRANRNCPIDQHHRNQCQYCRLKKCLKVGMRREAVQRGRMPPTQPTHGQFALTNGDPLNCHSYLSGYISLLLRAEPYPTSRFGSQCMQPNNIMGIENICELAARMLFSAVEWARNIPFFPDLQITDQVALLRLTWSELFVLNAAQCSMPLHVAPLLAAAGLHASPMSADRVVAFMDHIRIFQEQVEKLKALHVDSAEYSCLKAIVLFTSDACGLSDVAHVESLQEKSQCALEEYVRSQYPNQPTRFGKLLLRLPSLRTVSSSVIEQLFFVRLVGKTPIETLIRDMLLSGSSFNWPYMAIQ
smiles,measurement,setting,value
Cc1cc2[nH]c3c(c[n+](C)c4ccccc34)c2cc1C,inhibition,[1],20.9%
same,inhibition,[2],47.8% (active)
same,inhibition,[3],41.7% (active)
same,inhibition,[4],100% (active)
same,inhibition,[5],66.4% (active)
same,inhibition,[6],84.2% (active)
COc1ccccc1NS(=O)(=O)c1cccc(C(=O)NC2CCN(Cc3ccccc3)CC2)c1,inhibition,[1],-19.5%
same,inhibition,[2],26.4% (active)
same,inhibition,[3],26.2%
same,inhibition,[4],60.4% (active)
same,inhibition,[5],65.3% (active)
same,inhibition,[6],48.3% (active)
CN(C)CCNc1ccc(CO)c2sc3ccc(O)cc3c(=O)c12,inhibition,[1],44.8%
same,inhibition,[2],39.1% (active)
same,inhibition,[3],77% (active)
same,inhibition,[4],89.5% (active)
same,inhibition,[5],75.7% (active)
same,inhibition,[6],61.2% (active)
CCCCCCCCCCOC(=O)Cn1c(COc2ccccc2C)[n+](C)c2ccccc21,inhibition,[1],-8.25%
same,inhibition,[2],6.65%
same,inhibition,[3],-2.25%
same,inhibition,[4],42.2% (active)
same,inhibition,[5],38.4%
same,inhibition,[6],38.9% (active)
COc1ccc(C(=O)NCCN(C)C)c2nc3ccccc3cc12,inhibition,[1],20.7%
same,inhibition,[2],39.4% (active)
same,inhibition,[3],63.9% (active)
same,inhibition,[4],77.7% (active)
same,inhibition,[5],60% (active)
same,inhibition,[6],65.3% (active)
COc1ccc(NS(=O)(=O)c2ccc(-c3cnc(C4CC4)o3)cc2)cc1OC,inhibition,[1],-15.9%
same,inhibition,[2],37.2% (active)
same,inhibition,[3],53.2% (active)
same,inhibition,[4],77.5% (active)
same,inhibition,[5],78.8% (active)
same,inhibition,[6],31.6% (active)
Cc1cccc(-n2ncc3c2CCCC3NC(=O)c2ccncc2)c1C (stereo unspecified),inhibition,[1],-10.4%
same,inhibition,[2],26.6% (active)
same,inhibition,[3],14.7%
same,inhibition,[4],54.5% (active)
same,inhibition,[5],52.1% (active)
same,inhibition,[6],44% (active)
O=C1c2cccc3cc([N+](=O)[O-])cc(c23)C(=O)N1CCN1CCCC1,inhibition,[1],-86.9%
same,inhibition,[2],42.6% (active)
same,inhibition,[3],13.3%
same,inhibition,[4],91.6% (active)
same,inhibition,[5],68.6% (active)
same,inhibition,[6],64.2% (active)
COc1ccc(CNC(=O)c2cccc3c(-c4cccnc4)coc23)cc1OC,inhibition,[1],-25.2%
same,inhibition,[2],43.8% (active)
same,inhibition,[3],48.5% (active)
same,inhibition,[4],59.9% (active)
same,inhibition,[5],66.4% (active)
same,inhibition,[6],67.4% (active)
NC(=O)[C@H]1CC2(CC(c3cccc(NC(=O)COc4ccc(Cl)cc4)c3)=NO2)CN1C(=O)Cc1ccc([N+](=O)[O-])cc1 (stereo partly specified),inhibition,[1],8.04%
same,inhibition,[2],39.5% (active)
same,inhibition,[3],13.5%
same,inhibition,[4],55.8% (active)
same,inhibition,[5],50.3% (active)
same,inhibition,[6],52.5% (active)
CN(Cc1ccccc1)C(=O)c1ccc(NC(=O)Cc2ccc(NC(=O)C3CCCN(C(=O)CCc4ccccc4)C3)cc2)cc1 (stereo unspecified),inhibition,[1],-11.5%
same,inhibition,[2],37.6% (active)
same,inhibition,[3],29% (active)
same,inhibition,[4],62.2% (active)
same,inhibition,[5],64.3% (active)
same,inhibition,[6],55.8% (active)
CN1CCN(c2ccc(CNS(=O)(=O)Cc3cccc(C(F)(F)F)c3)cc2)CC1,inhibition,[1],-13.6%
same,inhibition,[2],26.4% (active)
same,inhibition,[3],15.4%
same,inhibition,[4],69.8% (active)
same,inhibition,[5],68.1% (active)
same,inhibition,[6],40.1% (active)
CC(=O)NC(c1ccc(Cl)cc1Cl)c1ccc2cccnc2c1O (stereo unspecified),inhibition,[1],67.2% (active)
same,inhibition,[2],70.6% (active)
same,inhibition,[3],85.4% (active)
same,inhibition,[4],102% (active)
same,inhibition,[5],86.8% (active)
same,inhibition,[6],80.2% (active)
Cc1cc(C)c(CN2CCN(C(=O)Cn3cnc4c(NCc5ccccc5)ncnc43)CC2)c(C)c1,inhibition,[1],-9.2%
same,inhibition,[2],43.4% (active)
same,inhibition,[3],35% (active)
same,inhibition,[4],54.1% (active)
same,inhibition,[5],57.5% (active)
same,inhibition,[6],57.9% (active)
Cc1ccc(C#CC[N+]2(CC#Cc3ccc(C)cc3)CCCCC2)cc1,inhibition,[1],32.6%
same,inhibition,[2],36.3% (active)
same,inhibition,[3],40.5% (active)
same,inhibition,[4],74.2% (active)
same,inhibition,[5],65.3% (active)
same,inhibition,[6],67.5% (active)
Cc1ccc2occ(/C=N/NC(=O)c3ccccc3O)c(=O)c2c1,inhibition,[1],5.51%
same,inhibition,[2],13.2%
same,inhibition,[3],14.5%
same,inhibition,[4],3.45%
same,inhibition,[5],2%
same,inhibition,[6],25%
CC(=O)Nc1ccccc1OCC(=O)c1cc(C)n(Cc2cccs2)c1C,inhibition,[1],-59.8%
same,inhibition,[2],39.3% (active)
same,inhibition,[3],28.7% (active)
same,inhibition,[4],21.5%
same,inhibition,[5],47.4% (active)
same,inhibition,[6],39.6% (active)
Cc1ccc(S(=O)(=O)/N=C(\CCl)N2CCOCC2)cc1,inhibition,[1],-32.5%
same,inhibition,[2],-30.7%
same,inhibition,[3],23.9%
same,inhibition,[4],50.2% (active)
same,inhibition,[5],52.1% (active)
same,inhibition,[6],-22.8%
NC(=S)NN=Cc1ccc(OC(=O)COc2cc(Cl)c(Cl)cc2Cl)cn1,inhibition,[7],1.21%
same,inhibition,[8],5.2%
same,inhibition,[9],23.4% (active)
CN(C)CCNC(=O)c1ccc(Cl)c2cc3ccccc3nc12,activation,[10],0.85%
same,activation,[11],8.92% (active)
CCN(CC)CC(C)(C)C(=O)/C=C/c1ccc(/C=C/C(=O)C(C)(C)CN(CC)CC)cc1,inhibition,[3],84.9% (active)
same,inhibition,[4],99.6% (active)
same,inhibition,[5],95.1% (active)
same,inhibition,[6],88.8% (active)
C=CCNc1ncnc2ccc(Br)cc12,inhibition,[12],9.27%
same,inhibition,[13],22.7%
OC[C@@H]1CN(Cc2ccncc2)C[C@H](n2cnc3c(N4CCN(c5ccccc5)CC4)ncnc32)O1,inhibition,[12],8.35%
same,inhibition,[13],44.6% (active)
